# From PubChem BioAssay
# An excerpt weighted towards active compounds, which were near 4.1% of everything screened.
# NALP1 inh = NALP1 inhibition; actives 0.61% (n = 280,000); inhibition, % at 10 µM; S. cerevisiae NALP1/ASC/caspase-1 growth, X-gal OD620, 72 h; in the data active means inhibition mostly above about 24%, no sharp cut-off; inactive means mostly below about 32%
# tim10-1 inh = tim10-1 yeast growth inhibition. inhibition, % at 20 µM. S. cerevisiae tim10-1 ts strain growth, BacTiter-Glo, 24 h. actives 2.2% (n = 330,000);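 active means inhibition of at least 40%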;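 further: mutant grown at 25 °C; 0% = DMSO wells with yeast and 100% = wells holding no yeast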
# TIM10 inh = growth inhibitors of TIM10 yeast strain; inhibition, % at 10 µM; S. cerevisiae TIM10 strain growth, BacTiter-Glo luminescence, 24 h; actives 1.4% (n = 330,000); AID 463195;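 active means inhibition of 40% or more at the single tested concentration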;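 further: wild-type TIM10 isogenic control strain grown at permissive 25 °C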
# NALP3 yeast inh = blocks the NALP3 inflammasome reconstituted in yeast; Yeast reconstituted NLRP3/ASC/caspase-1, beta-gal luminescence, 24 h; actives 0.39% (n = 330,000); inhibition, % at 10 µM;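 active means inhibition of 50% or more; inactive means inhibition below 50%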;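 further: plate controls were induced DMSO wells for no effect and uninduced yeast grown without galactose for full effect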
# tim23-1 inh = inhibits growth of tim23-1 mutant yeast. S. cerevisiae tim23-1 growth, BacTiter-Glo luminescence, 24 h. inhibition, % at 20 µM. actives 1.3% (n = 330,000). AID 463212;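 active means growth inhibition of the mutant yeast at or above 50%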;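 further: temperature-sensitive mutant grown at 25 °C; plate controls were DMSO-treated mutant yeast for no effect and medium wells lacking yeast for full effect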
# TIM10 conf = confirmation of TIM10 yeast growth inhibitors; shares compounds with TIM10 inh; S. cerevisiae tim10 strain growth, BacTiter-Glo luminescence, 24 h; inhibition, % at 10 µM; actives 63% (n = 4,600); AID 463215;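 active means inhibition of yeast growth at or above a set limit in either of two replicates at 10 µM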;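 further: this counterscreen used the strain with wild-type TIM10; 0% = yeast with DMSO and 100% = medium wells lacking yeast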
# An asterisk follows results filed as active; . = no result given.
SMILES,NALP1 inh,tim10-1 inh,TIM10 inh,NALP3 yeast inh,tim23-1 inh,TIM10 conf
CCOC(=O)C1=C(C)N(C)C(=S)N(C)C1c1ccc(OC)cc1 (stereo unspecified),1.3,31.9,12.6,-3.6,23.1,.
S=c1[nH]c(-c2ccccc2)cn1-c1ccccc1,11.7,36.2,46.3*,32.0,46.2,48.9*
Cc1csc(SCC(=O)Nc2ccc(Cl)cn2)n1,26.9,7.9,18.5,28.8,-14.7,.
Cc1ccccc1NS(=O)(=O)c1ccc2c(c1)oc(=O)n2C,2.5,10.7,-6.1,-11.0,20.2,.
NC(=O)C1(N2CCCCC2)CCN(c2ccc3nnc(-c4ccccc4)n3n2)CC1,-11.9,-1.8,0.3,17.4,-18.3,.
O=[N+]([O-])c1ccc2c(OCc3nnc(-c4ccccc4Br)o3)ncnc2c1,-7.2,-20.9,44.6*,4.0,32.5,30.6*
Cn1cc([N+](=O)[O-])c(C(=O)Nc2cc(Oc3ccccc3)cc([N+](=O)[O-])c2)n1,17.0,.,.,.,.,.
CC/C(=N\NC(=O)Nc1ccccc1)c1ccccc1,12.8,14.6,11.9,28.3,14.5,.
Cc1ccc2cc3cc(C(=O)NCCCN4CC(C)CC(C)C4)oc3nc2c1 (stereo unspecified),24.8,25.1,61.4*,-11.4,26.0,26.6
Cc1nn(-c2ccccc2)c(N)c1N=Nc1ccc(Cl)cc1,37.2,34.2,44.1*,20.2,11.7,31.7*
Cc1cccc(C=Nc2ccc3c4c(cccc24)CC3)c1O,14.7,38.2,24.5,25.3,37.5,.
Cc1ccc(C(=O)NC(=S)Nc2ccccc2C(F)(F)F)cc1,-13.7,25.8,40.1*,21.0,27.8,12.2
Cc1cccnc1CCNC(=O)CC1C(=O)NCCN1CC1CCCCC1 (stereo unspecified),0.9,18.5,8.3,20.9,32.5,.
COc1ccccc1NC(=O)Nc1cc(F)ccc1F,4.8,28.6,45.9*,13.0,39.5,9.4
CCn1c(=O)c([N+](=O)[O-])c(Cl)c2ccccc21,-16.5,33.4,77.5*,9.0,37.2,78.8*
O=C(CCc1ccccc1)Nc1ncn[nH]1,4.0,2.9,0.3,12.8,13.4,.
Nc1nnc(-c2cc3ccccc3oc2=O)s1,-15.9,13.4,15.9,-12.3,6.2,.
CCc1cc(Cn2nc(-c3ccccc3)cc2C(=O)NCc2cccs2)on1,.,4.1,-1.1,18.1,25.3,.
C[n+]1c2n(c3ccccc31)N=C(c1ccc(Cl)cc1)CS2,34.6,36.6,41.1*,-0.7,38.1,44.2*
Cc1c(Cl)cccc1NC(=S)NCCc1ccc(Cl)cc1,-21.8,23.5,22.2,19.9,32.4,.
CCN(C(=O)c1cc2cc3ccc(C)cc3nc2o1)c1ccc(OC)cc1,40.0,35.5,44.4*,20.2,38.2,-8.7
COc1ccc(Cn2c(=O)oc3ccc(C)cc32)cc1,4.9,-5.6,97.3*,29.5,17.7,4.7
O=[N+]([O-])c1ccc(NC(=S)NCc2ccc(F)cc2)cc1,-0.3,35.7,42.0*,44.1,40.6,41.5*
Cc1ccc(NC(=O)C(=O)Nc2ccc(C)cn2)nc1,-0.4,-13.0,9.0,13.0,4.7,.
Cc1ccc(Cl)c2c1=NC(=O)C=2c1[nH]c(=S)[nH]c1O,-29.0,-2.9,-56.6,16.8,11.0,.
CCN(CC(=O)NCc1ccc(Cl)cc1)C(=O)CN1C(=O)NC(C)(c2ccccc2)C1=O (stereo unspecified),-17.1,-10.8,1.9,-0.8,-9.5,.
CC1Cc2ccccc2N1C1=NS(=O)(=O)c2ccccc21 (stereo unspecified),-10.6,28.1,41.8*,-0.4,31.0,10.3
COC(=O)c1ccc(COc2ccc(/C=C(\C#N)c3nc4ccccc4[nH]3)cc2OC)o1,-15.6,9.1,53.5*,19.1,30.6,33.3*
